Experiment [1] concerns the target Cytochrome P450 2C9 (Homo sapiens) (UniProt P11712). In words: qHTS Assay for Inhibitors and Substrates of Cytochrome P450 2C9 (AID 883). Note: % is set by controls: 0 for no effect and ±100 for the full control effect; nearly all actives have a fitted effect of over 60% in size. Put shortly:
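Human CYP2C9 (10nM) hydroxylated Luciferin-H (100uM, at its KM) to luciferin in 25mM KPO4. Compound was preincubated 10 min at 37C, then NADPH regeneration started a 60 min reaction at 37C. Luminescence was read after detection reagent, normalized to 57uM sulphaphenazole.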
Background: Quantitative high-throughput screening tests each substance at several concentrations.

Experiment [2] has as its target Cytochrome P450 3A4 (Homo sapiens) (UniProt P08684). Description: qHTS Assay for Inhibitors and Substrates of Cytochrome P450 3A4 (AID 884). For activity change, negative = inhibition: series mostly up to about 57 µM; % is set by controls: 0 for no effect and ±100 for the full control effect. Note: nearly all actives have a fitted effect of over 50% in size. Note: potency is the fitted concentration of half-maximal effect. Put shortly:
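20 nM human CYP3A4 with 25 uM Luciferin-PPXE (at KM) in 200 mM KPO4, preincubated 10 min with compound; NADPH regeneration started a 60 min RT reaction. Luciferin detected by luminescence, normalized to 57 uM ketoconazole as full inhibition.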

For experiment [3] the target is unchanged. In words: qHTS Assay for Activators of Cytochrome P450 3A4 (AID 885). Note: nearly all actives have a fitted effect of over 65% in size. Put shortly: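 Signal was normalized against complete inhibition by 57 uM ketoconazole. The reaction used 20nM CYP3A4 with 25uM Luciferin-PPXE, 10-min compound preincubation and a 60-min NADPH-supported step at RT.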
In experiment [4] the target is Cytochrome P450 2D6 (Homo sapiens) (UniProt P10635). In words: qHTS Assay for Inhibitors and Substrates of Cytochrome P450 2D6 (AID 891).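 For activity change, negative = inhibition: luciferin methyl ether substrate demethylated by CYP2D6 with NADPH regeneration; % is set by controls: 0 for no effect and ±100 for the full control effect.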 Note: nearly all actives have a fitted effect of over 60% in size. Note: potency is the fitted concentration of half-maximal effect. Put shortly: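 Human CYP2D6 (5 nM) with 30 uM Luciferin-ME EGE (at Km) in 100 mM KPO4, compound preincubated 10 min, then NADPH regeneration system for 60 min at room temperature. Luciferin read by luminescence; normalized to 1.43 uM quinidine.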
Chain of Cytochrome P450 2D6 (Homo sapiens) (P10635 whole entry, looked up): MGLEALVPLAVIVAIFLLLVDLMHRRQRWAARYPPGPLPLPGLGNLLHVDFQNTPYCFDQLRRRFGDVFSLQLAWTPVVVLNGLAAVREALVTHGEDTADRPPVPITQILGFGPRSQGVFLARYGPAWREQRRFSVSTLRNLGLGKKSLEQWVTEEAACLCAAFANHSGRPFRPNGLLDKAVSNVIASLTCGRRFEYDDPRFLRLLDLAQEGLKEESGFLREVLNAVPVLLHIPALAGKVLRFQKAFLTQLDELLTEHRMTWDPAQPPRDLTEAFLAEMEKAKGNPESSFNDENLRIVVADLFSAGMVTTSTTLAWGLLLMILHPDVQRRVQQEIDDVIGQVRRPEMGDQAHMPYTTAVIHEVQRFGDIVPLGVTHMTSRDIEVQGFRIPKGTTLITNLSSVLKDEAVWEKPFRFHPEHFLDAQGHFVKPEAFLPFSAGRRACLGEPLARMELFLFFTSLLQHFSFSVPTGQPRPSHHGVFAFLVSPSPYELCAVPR

The target in experiment [5] is Cytochrome P450 2C19 (Homo sapiens) (UniProt P33261). Description: qHTS Assay for Inhibitors and Substrates of Cytochrome P450 2C19 (AID 899). Note: nearly all actives have a fitted effect of over 60% in size. Note: potency is the fitted concentration of half-maximal effect. Put shortly:
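Human CYP2C19 (5nM) with Luciferin-H EGE at 10uM (its KM) in 50mM KPO4 was preincubated with compound for 10 min at 37C. NADPH regeneration started a 60 min 37C reaction. Luciferin was read by luminescence, normalized to 57uM ketoconazole.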

Structures are written as SMILES. Several values for one entry are separate records, joined by “and”; a condition that tells them apart may be missing. Equal values may be shown once. Inconclusive results are not listed. More than one record can exist for a structure, and the calls need not agree. Activity calls are given as the source filed them. Calls come from the whole dose curve; as a rule, active = well fitted curve in the direction sought with a large enough effect; inconclusive = small, poorly fitted or top-dose-only effect, or another doubt; inactive = no such curve, though single readings can be large; an effect the other way counts as inactive or inconclusive.

Chain of Cytochrome P450 3A4 (Homo sapiens) (P08684 whole entry, looked up): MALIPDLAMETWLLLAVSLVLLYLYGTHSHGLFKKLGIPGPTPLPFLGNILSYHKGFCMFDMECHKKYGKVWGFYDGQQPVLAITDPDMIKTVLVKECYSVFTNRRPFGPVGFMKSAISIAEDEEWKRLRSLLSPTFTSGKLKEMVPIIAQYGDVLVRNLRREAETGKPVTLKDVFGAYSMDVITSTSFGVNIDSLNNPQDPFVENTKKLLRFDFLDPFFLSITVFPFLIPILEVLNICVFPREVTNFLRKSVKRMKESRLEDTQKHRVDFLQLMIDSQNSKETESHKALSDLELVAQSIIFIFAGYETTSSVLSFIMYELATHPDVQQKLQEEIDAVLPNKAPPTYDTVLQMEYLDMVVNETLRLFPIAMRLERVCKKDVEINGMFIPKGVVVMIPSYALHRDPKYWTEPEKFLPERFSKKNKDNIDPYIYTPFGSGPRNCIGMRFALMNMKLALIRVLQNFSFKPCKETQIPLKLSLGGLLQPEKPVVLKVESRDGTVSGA
Chain of Cytochrome P450 2C9 (Homo sapiens) (P11712 whole entry, looked up): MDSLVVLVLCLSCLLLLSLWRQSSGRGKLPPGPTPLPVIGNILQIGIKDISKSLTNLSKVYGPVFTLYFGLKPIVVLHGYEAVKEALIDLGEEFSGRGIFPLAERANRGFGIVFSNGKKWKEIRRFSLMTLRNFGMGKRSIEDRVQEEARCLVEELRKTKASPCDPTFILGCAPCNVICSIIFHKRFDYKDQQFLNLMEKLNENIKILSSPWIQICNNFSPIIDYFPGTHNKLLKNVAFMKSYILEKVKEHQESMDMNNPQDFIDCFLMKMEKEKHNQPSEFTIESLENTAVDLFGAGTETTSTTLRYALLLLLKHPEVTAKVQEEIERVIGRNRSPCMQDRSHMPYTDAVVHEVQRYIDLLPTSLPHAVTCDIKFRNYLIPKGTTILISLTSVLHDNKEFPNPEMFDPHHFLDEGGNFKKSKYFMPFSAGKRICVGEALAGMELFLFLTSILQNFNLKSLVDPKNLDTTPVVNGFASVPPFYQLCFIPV
Chain of Cytochrome P450 2C19 (Homo sapiens) (P33261 whole entry, looked up): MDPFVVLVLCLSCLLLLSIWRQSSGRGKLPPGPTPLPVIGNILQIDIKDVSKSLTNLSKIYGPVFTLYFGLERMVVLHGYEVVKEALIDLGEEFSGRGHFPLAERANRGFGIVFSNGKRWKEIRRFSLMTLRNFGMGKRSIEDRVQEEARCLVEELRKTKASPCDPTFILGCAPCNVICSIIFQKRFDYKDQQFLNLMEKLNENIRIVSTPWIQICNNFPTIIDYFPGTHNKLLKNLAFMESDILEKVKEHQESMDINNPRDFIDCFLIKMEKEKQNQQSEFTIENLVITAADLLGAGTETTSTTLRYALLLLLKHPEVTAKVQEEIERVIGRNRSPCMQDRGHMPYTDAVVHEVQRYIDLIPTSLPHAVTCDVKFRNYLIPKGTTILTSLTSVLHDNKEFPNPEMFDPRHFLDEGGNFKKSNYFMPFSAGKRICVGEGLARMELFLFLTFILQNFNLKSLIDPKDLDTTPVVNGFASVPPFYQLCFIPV

For the compound `COC(=O)[C@H](CCSC)NC(=O)C/C=C\[C@@H](C)CO`, the Potency result in experiment [1] was “inactive”.
Take `Cc1ccc(S(=O)(=O)N[C@H]2COC(=O)C/C=C\[C@@H](C)COC(=O)C/C=C\[C@@H]2C)cc1`: the Potency result in experiment [1] was “inactive”. The Potency in experiment [2] is 3.16 µM (active). Further, the activity change, positive = activation in experiment [3] was -68.8% [at 11.4 µM] (inactive).
On to `COC(=O)NC(/C(C(=O)OC)=C(\C)NCc1ccccc1)c1cccc(C)c1` (stereo unspecified), for which, in experiment [1], the Potency entry is “inactive”. Further, the activity change, negative = inhibition in experiment [2] is -22.4% [at 11.4 µM] (inactive).
For `CCOC(=O)[C@]1(C(NC(=O)OC)c2cccc(F)c2)CCCC1=O` (stereo partly specified), in that order: “inactive” and -16.9% [at 11.4 µM] (inactive).
As for `COc1ccc(OC2C=CC(c3ccccc3)OC2CO)cc1` (stereo unspecified), in experiment [1], the Potency result is “inactive”. In addition, the Potency in experiment [2] was 3.98 µM (active). Besides, the activity change, positive = activation in experiment [3] was -66.9% [at 11.4 µM] (inactive).
Regarding `C#CCC(C(=O)OC)(C(=O)OC)C(C[N+](=O)[O-])c1ccccc1` (stereo unspecified), the Potency result in experiment [1], in experiment [4] and in experiment [5] was “inactive” in each case. For the same compound, the Potency in experiment [2] was 3.16 µM (active). The activity change, positive = activation in experiment [3] was -77% [at 11.4 µM] (inactive).
`CC(=O)OCC1OC(C#CCCc2ccccc2)C=CC1OC(C)=O` (stereo unspecified): the Potency result in experiment [1], in experiment [4] and in experiment [5] was “inactive” each time. Further, the Potency in experiment [2] is 3.16 µM (active). Besides, in experiment [3], the activity change, positive = activation was -61.8% [at 11.4 µM] (inactive).
Regarding `OCC1OC(/C=C\c2ccccc2)C=CC1Oc1ccc2c(c1)OCO2` (stereo unspecified), the Potency entry in experiment [1] is “inactive”. The values for the Potency in experiment [2], in experiment [4] and in experiment [5] were 0.398 µM (active), 3.98 µM (active) and 251 nM (active), respectively. In experiment [3], the activity change, positive = activation was -105% [at 11.4 µM] (inactive).
For `COC(=O)C1=C(C)N(Cc2ccccc2)[C@]23O[C@](C(=O)OC)(C(=O)N2C1c1ccccc1)C1CCOC(=O)C13` (stereo partly specified), in that order: “inactive”, 2.51 µM (active), “inactive”, “inactive” and -70.4% [at 11.4 µM] (inactive).
In the same order, the values of `CC(C)(C)c1ccc(OC2C=CC(C#Cc3ccccc3)OC2CO)cc1` (stereo unspecified) are “inactive”, 3.16 µM (active), “inactive”, “inactive” and -73.2% [at 11.4 µM] (inactive).
For `CCCCCCCC#Cc1ccccc1/C=N/S(=O)c1ccc(C)cc1` (stereo unspecified), in that order: “inactive”, 3.98 µM (active), “inactive”, “inactive” and -65.3% [at 11.4 µM] (inactive).
Regarding `CC1CCC2C(=O)N3C(CCC(C)[C@@H]3c3cccc(N4CCOCC4)c3)C(=O)N2C1c1cccc(N2CCOCC2)c1` (stereo partly specified), the Potency entry in experiment [1], in experiment [4] and in experiment [5] was “inactive” each time. For the same compound, in experiment [2], the Potency was 3.98 µM (active). The activity change, positive = activation in experiment [3] is -62.4% [at 11.4 µM] (inactive).
As to `CCOC(=O)OCC1OC(c2cc(C)cc(C)c2)C=CC1OC(=O)OCC` (stereo unspecified), the Potency result in experiment [1], in experiment [4] and in experiment [5] was “inactive” each time. Besides, in experiment [2], the Potency was 3.98 µM (active). Moreover, in experiment [3], the activity change, positive = activation was -69.3% [at 11.4 µM] (inactive).
Take `CC(=O)OCC1OC(C#CCCCc2ccccc2)C=CC1OC(C)=O` (stereo unspecified): the Potency entry in experiment [1] and in experiment [5] was “inactive” each time. The Potency in experiment [2] is 3.98 µM (active); in experiment [4], 3.98 µM (active) and 3.16 µM (active). Besides, the activity change, positive = activation in experiment [3] is -71.4% [at 11.4 µM] (inactive) and -59.5% [at 11.4 µM] (inactive).
Regarding `CC1CCC2C(=O)OC(COc3ccc(C(C)(C)C)cc3)CN2C1c1ccc(Br)cc1` (stereo unspecified), the Potency entry in experiment [1] and in experiment [4] was “inactive” each time. Also, the activity change, negative = inhibition in experiment [2] was -22.1% [at 11.4 µM] (inactive) and -29.8% [at 11.4 µM] (inactive) and -21% [at 11.4 µM] (inactive). Besides, in experiment [3], the activity change, positive = activation was -42.1% [at 11.4 µM] (inactive) and -33.2% [at 11.4 µM] (inactive). Further, in experiment [5], the Potency was 251 nM (active) and inactive.
In the case of `COc1ccc(/C=C/NC(=O)Cc2ccc(OC)c(OC)c2)cc1`, the Potency entry in experiment [1], in experiment [4] and in experiment [5] was “inactive” each time. Further, the Potency in experiment [2] is 3.16 µM (active). Further, the activity change, positive = activation in experiment [3] was -57.1% [at 11.4 µM] (inactive) and -101% [at 11.4 µM] (inactive).
As to `COc1ccc(OCC2CN3C(CCC(C)C3c3ccc(Br)cc3)C(=O)O2)cc1` (stereo unspecified), the Potency entry in experiment [1], in experiment [4] and in experiment [5] was “inactive” throughout. The Potency in experiment [2] was 3.98 µM (active). The activity change, positive = activation in experiment [3] is -46.6% [at 11.4 µM] (inactive) and -70% [at 11.4 µM] (inactive).
For `COC(=O)C1=C(C)N(Cc2ccccc2)[C@]23O[C@](C(=O)OC)(C(=O)N2C1c1ccccc1)C1CCCC(=O)C13` (stereo partly specified), the Potency entry in experiment [1], in experiment [4] and in experiment [5] was “inactive” in each case. In addition, the activity change, negative = inhibition in experiment [2] is -22.3% [at 11.4 µM] (inactive). Moreover, the activity change, positive = activation in experiment [3] is -50.6% [at 11.4 µM] (inactive).
On to `COc1ccc(/C=C/N(CCc2ccc(OC)c(OC)c2)C(=O)c2ccccn2)cc1`, for which the Potency result in experiment [1], in experiment [4] and in experiment [5] was “inactive” each time. Moreover, the Potency in experiment [2] is 3.98 µM (active). The activity change, positive = activation in experiment [3] is -97.7% [at 11.4 µM] (inactive).
Consider `COC(=O)C1=C2N(Cc3ccccc3)C(C)=C(C(=O)OC)C(c3ccccc3)N2C(=O)[C@](O)(C(=O)OC)C1` (stereo partly specified), for which the Potency entry in experiment [1], in experiment [4] and in experiment [5] was “inactive” each time. Further, the activity change, negative = inhibition in experiment [2] is -26.5% [at 11.4 µM] (inactive). Moreover, the activity change, positive = activation in experiment [3] is -51.3% [at 11.4 µM] (inactive).
